Reference: ChEMBL document CHEMBL1157539, “Thousands of chemical starting points for antimalarial lead identification” (Nature, 2010)

Assays:
Format in all cases: functional
Plasmodium falciparum [1] = test: GSK_TCMDC: Inhibition of Plasmodium falciparum 3D7 in whole red blood cells, using parasite LDH activity as an index of growth. Test compounds present at 2uM
Plasmodium falciparum [2] = test: GSK_TCMDC: Inhibition of Plasmodium falciparum Dd2 in whole red blood cells, using parasite LDH activity as an index of growth. Test compounds present at 2uM
HepG2 = test: GSK_TCMDC: Percent inhibition of human HepG2 cell line. Test compounds present at 10uM.

| Structure (SMILES) | Inhibition (Plasmodium falciparum [1]) [%] | Inhibition (Plasmodium falciparum [2]) [%] | Inhibition (HepG2) [%] |
| --- | --- | --- | --- |
| CC(O)C1CCCCN1C(=O)c1cccc(-c2cccc(-c3nc4cc(C(F)(F)F)ccc4[nH]3)c2)c1 (stereo unspecified) | 100 | 100 | 32 |
| Cc1nc2ccc(F)cc2n1C1CCN(C(=O)Cc2ccc(F)c(F)c2)CC1 | 100 | 99 | 2 |
| Cc1nc(-c2cccc(Nc3nccc(NCC(O)c4cccc(F)c4)n3)c2)cs1 (stereo unspecified) | 98 | 59 | 39 |
| CCN(CC)CCCC(C)Nc1c(-c2ccc(Br)cc2)cnc2ccccc12 (stereo unspecified) | 100 | 95 | 7 |
| Cc1cc2[nH]c(-c3ccc(C(=O)NCCCN4CCN(c5cccc(Cl)c5)CC4)s3)nc2cc1Cl | 100 | 93 | 7 |
| COc1cc(-c2ccc(-c3cnc(N)nc3OC)[nH]2)cc(OC)c1OC | 100 | 54 | 0 |
| C=C(C)CSc1nc2c(c(=O)n1CCc1ccccc1)C1(CCCC1)Cc1ccccc1-2 | 100 | 80 | 14 |
| Clc1ccc(CNCC2CCN(CC3CCCCC3)CC2)cc1Cl | 92 | 6 | 18 |
| CCN(CC)CCNc1ccnc2[nH]c3ccc(C)cc3c12 | 100 | 81 | 9 |
| COc1cc(CCOc2c(C)nc(N)nc2N)cc(OC)c1OC.Cl | 93 | 0 | 59 |
| COc1ccc(CNCCCCCCNCc2ccc(OC)c3ccccc23)c2ccccc12.Cl | 100 | 49 | 100 |
| Cc1ccc(CN2CCCN(Cc3cccc(NC(=O)c4ccc(-c5ccccc5)cc4)c3)CC2)cc1C.O=C(O)C(F)(F)F | 84 | 19 | 43 |
